Source: article PMC10668032, “Altered binding affinity of SIX1-Q177R correlates with enhanced WNT5A and WNT pathway effector expression in Wilms tumor”
In all, about 33,000 sequences were measured (“e-score”: median about -0.053, highest 2% from about 0.38 on). The sample holds the highest values, similar sequences and a random draw of the others, so the mix is not that of the screen.

What follows are sequences tested against T1, SIX1 homeodomain (reference allele) (human, UniProt Q15475 108-198) (assay: universal protein binding microarray; Universal all-10-mer PBM (8x60K, AMADID 030236), 300 nM GST-tagged protein, Alexa Fluor 488 anti-GST; buffer, salt, pH and temperature not stated (as in Berger); high values mean tight binding). Details: protein: ivt; tags: N-terminal GST; dsDNA, one strand shown.
T1 sequence: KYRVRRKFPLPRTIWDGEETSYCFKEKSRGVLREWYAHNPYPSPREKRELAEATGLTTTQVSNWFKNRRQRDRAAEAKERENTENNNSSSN
Summary of the method: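 Homeodomains fused to GST were made by in vitro transcription/translation and measured by anti-GST western blot with a recombinant GST standard curve. At 300 nM final concentration, they were applied in duplicate to universal 'all 10-mer' protein binding microarrays (8×60K format).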

Sequence | binding signal [E-score]
ATCCGGGC | 0.3565 ± 0.000735
AGTATCTG | 0.317 ± 0.0419
GGGTGAGA | 0.172 ± 0.0545
CCGTATAA | 0.226 ± 0.0709
GAGGAATA | 0.21 ± 0.0309
GGATATGA | 0.356 ± 0.0113
GTGTTAGA | 0.214 ± 0.00425
TGATAGCA | 0.323 ± 0.0297
AAATCCCC | 0.181 ± 0.0853
ACCCGGGA | 0.311 ± 0.0112
GGTGTCGA | 0.408 ± 0.0576
AGATCAAA | 0.188 ± 0.0637
GGTGTCCA | 0.314 ± 0.0555
AACAATAT | 0.253 ± 0.0623
ACATATTA | 0.161 ± 0.0413
CCGGGATA | 0.305 ± 0.0131
AAGTATCC | 0.388 ± 0.0363
GTAGTATA | 0.267 ± 0.0665
AGTGGGAT | 0.333 ± 0.0228
AGTAGATA | 0.334 ± 0.0532
AGATGAGA | 0.224 ± 0.0832
GGATATCA | 0.487 ± 0.00885

Sequence | binding signal [E-score]
GCCGATCC | 0.352 ± 0.0357
GTATCAAC | 0.475 ± 0.0103
AATTATAC | 0.165 ± 0.066
CGGATTGA | 0.305 ± 0.0268
AGATACGA | 0.279 ± 0.0423
GTATCCCA | 0.388 ± 0.0324
ATCGCATC | 0.3271 ± 0.00246
AATATCTA | 0.259 ± 0.0807
ATATACGC | 0.244 ± 0.0546
CCGGAATA | 0.162 ± 0.00262
ATTATACC | 0.389 ± 0.0376
CAGATATG | 0.315 ± 0.0384
GATACATA | 0.398 ± 0.0255
ATATCTAC | 0.387 ± 0.0445
GATACGAA | 0.335 ± 0.00345
ATATCAAC | 0.418 ± 0.0449
ATACCGCG | 0.377 ± 0.0129
GGTGGATA | 0.362
AGAAGATA | 0.201 ± 0.105
ATTATCAG | 0.168 ± 0.0386
GATACGTA | 0.4288 ± 0.00319
CAGTAGTA | 0.154 ± 0.00593

Sequence | binding signal [E-score]
ATCCAGCA | 0.198 ± 0.0454
ATACGTGG | 0.272 ± 0.04
ATCGTGGG | 0.163 ± 0.0327
ACCGTATA | 0.278 ± 0.0281
TCTCCAGA | 0.165 ± 0.00783
CTGATCCA | 0.357 ± 0.0346
ATCGATCG | 0.256 ± 0.037
GTTGGATA | 0.295 ± 0.00342
CTATATAC | 0.275 ± 0.0339
AGGGATCA | 0.4493 ± 0.00351
CTACACCC | 0.263 ± 0.044
ATCCCCCC | 0.423 ± 0.0283
AATGGATC | 0.35 ± 0.00509
AATGAGCC | 0.158 ± 0.0559
AGGAATAC | 0.2106 ± 0.00182
GCGATCTA | 0.218 ± 0.0326
AGTGATAG | 0.32 ± 0.0815
ACACCGGG | 0.301 ± 0.000651
GCAATATA | 0.16 ± 0.0581
TACCCACA | 0.196 ± 0.0401
ATTAAATA | 0.24 ± 0.0313
CCCCATCA | 0.152 ± 0.0305

Sequence | binding signal [E-score]
CATATTAA | 0.175 ± 0.121
GGATACTA | 0.371 ± 0.0235
AGCCAGAT | 0.176 ± 0.0223
CATAAACC | 0.19 ± 0.0201
ATCGATAG | 0.2745 ± 0.00192
ATCATAAC | 0.2814 ± 0.00204
TATCCCAA | 0.329 ± 0.0116
CGTAGTGA | 0.182 ± 0.0165
CCGTATAG | 0.239 ± 0.00962
ATCACATC | 0.284 ± 0.0264
GAATATCC | 0.276 ± 0.0527
CGGTGTAG | 0.297 ± 0.025
CATATGGG | 0.179 ± 0.0474
CAGATACA | 0.355 ± 0.0318
GCCTGATA | 0.321 ± 0.0449
CGAATCCA | 0.1647 ± 0.00129
ATATCTTG | 0.271 ± 0.0944
AGTATAAG | 0.161 ± 0.0893
AGGATTAA | 0.243 ± 0.0865
GATAGTGA | 0.231 ± 0.0159
ATATAGCC | 0.25 ± 0.032
AATCCGCG | 0.1997 ± 0.000431

Sequence | binding signal [E-score]
GAGGATAA | 0.278 ± 0.00471
AGGATCCT | 0.385 ± 0.0102
CTCGTATC | 0.367 ± 0.0253
ATATCCCG | 0.42 ± 0.0102
CAGTATTA | 0.295 ± 0.0164
AGTATCCC | 0.412 ± 0.00869
GTATTATA | 0.377 ± 0.042
ATCGAGTA | 0.226 ± 0.00853
GCCGATCA | 0.229 ± 0.0129
ATATCCAC | 0.395 ± 0.0197
ATGTGATC | 0.32 ± 0.0109
ACCCGGGT | 0.377 ± 0.0364
CGGTGTCA | 0.471 ± 0.00725
GGGTATTA | 0.393 ± 0.0546
CGTATCTC | 0.378 ± 0.00747
CTGATCAC | 0.204 ± 0.0353
ATATCATC | 0.46 ± 0.0219
ATAGTGTA | 0.205 ± 0.0143
ACACCCAT | 0.271 ± 0.0323
CCTATCCC | 0.291 ± 0.0369
CGGATACG | 0.38745 ± 0.000205
